AHR activator – activates the human aryl hydrocarbon receptor. P35869. AHR-responsive luciferase reporter cells, luminescence. activation, % at 5 µM. 2.5% of 320,000 active. AID 2796; in the data active = activation above about 47%;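 note: 0% = vehicle wells and 100% = reference agonist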
A3G deaminase – APOBEC3G (human) deaminase inhibition. Q9HC16. recombinant A3G, ssDNA deamination FAM/TAMRA fluorescence. 0.28% of 330,000 active. inhibition, % at 20 µM;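 active = inhibition of at least 40% at 20 µM, with no more than 30% in the related APOBEC3A deaminase screen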;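 note: plate controls were DMSO wells with A3G for no effect and wells lacking A3G enzyme for full effect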
Target sequence (Q9HC16 whole entry, looked up): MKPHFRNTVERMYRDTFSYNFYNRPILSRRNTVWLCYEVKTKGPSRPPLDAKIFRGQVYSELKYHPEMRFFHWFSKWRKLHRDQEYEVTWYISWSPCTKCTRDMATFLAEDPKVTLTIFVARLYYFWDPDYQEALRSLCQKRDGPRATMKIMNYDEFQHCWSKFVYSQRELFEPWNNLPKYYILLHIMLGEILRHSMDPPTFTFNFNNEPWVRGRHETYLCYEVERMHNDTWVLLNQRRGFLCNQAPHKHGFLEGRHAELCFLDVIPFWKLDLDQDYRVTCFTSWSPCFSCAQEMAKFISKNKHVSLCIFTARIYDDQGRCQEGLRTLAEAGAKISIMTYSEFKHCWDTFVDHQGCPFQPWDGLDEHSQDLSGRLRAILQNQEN
A3A deaminase – human APOBEC3A DNA deaminase inhibition | AID 493011 | P31941 | recombinant A3A, FAM/TAMRA ssDNA deamination fluorescence | inhibition, % at 20 µM | 0.41% of 330,000 active;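 active = at least 40% inhibition at 20 µM here, with at most 30% in a related deaminase screen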;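 note: plate controls were A3A with DMSO for no effect and wells lacking A3A enzyme for full effect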
NTR1 agonist – activates human neurotensin receptor 1. P30989. NTR1-U2OS beta-arrestin-GFP spot imaging, agonist mode. activation, % at 20 µM. 0.17% of 330,000 active;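 active = activation at or above 40% of the spot to cytoplasm intensity ratio, with at least 20 cells analyzed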;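 note: 0% = DMSO without peptide and 100% = 100 nM NTR1 peptide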
NTR1 ag confirm – confirmation of agonists of human NTR1; 38% of 480 active; AID 504550; NTR1-U2OS beta-arrestin-GFP translocation imaging; activation, % at 20 µM; shares compounds with NTR1 agonist;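 active = mean activation at 20 µM of at least 40%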;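 note: 0% = DMSO without peptide and 100% = 100 nM NTR1 peptide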
* marks the source's active call; other numbers are inactive results; · = no result given. Compounds with a hit are over-represented: about 3.2% of the library has one in this group of screens.

SMILES | AHR activator | A3G deaminase | A3A deaminase | NTR1 agonist | NTR1 ag confirm
CCCCN(C(=O)c1cc(Cl)nc2ccccc12)c1c(N)n(CCCC)c(=O)[nH]c1=O | 4 | -5 | 6 | 0 | ·
COc1ccccc1-c1cn[nH]c1-c1ccc(OCc2ccc(F)cc2)cc1O | 4 | -5 | -1 | 40* | 2
COc1cccc(-c2nc(NC3CCCC3)c3ccccc3n2)c1O | 18 | -8 | 0 | 60* | 8
C[C@H](NC(=O)c1[nH]cnc1C(=O)Nc1cccc(Cl)c1)c1ccccc1 | 11 | -12 | -2 | 52* | 46*
Oc1ccc(Cl)cc1/C=C/c1ccc2cccc(O)c2n1 | · | -8 | 2 | 46* | 17
Oc1ccccc1/C=N/Nc1cc(N2CCCC2)nc(N2CCCC2)n1 | 13 | -2 | -1 | 40* | 27
Cc1ccccc1NC(=O)CC1S/C(=N/c2nccs2)N(C)C1=O (configuration not stated) | 14 | -2 | -2 | 1 | ·
CCc1nc2ccccc2c(C(=O)OCC(=O)Nc2cccc(S(=O)(=O)N3CCOCC3)c2)c1C | 6 | 0 | 2 | 60* | 65*
CCOc1cc(/C=C2\C(=O)ON=C2C)ccc1OCc1ccccc1 | 1 | 1 | 3 | 60* | 84*
CCCCOc1ccc(CSC(=N)N)cc1Cl | 0 | 0 | -2 | 50* | 16
CCCCOc1ccc2c(c1)C(=O)c1cc(O)ccc1-2 | 1 | -5 | -2 | 41* | 9
COc1ccc(OC)c(NC(=O)Nc2ccccc2C)c1 | 14 | -3 | 3 | 3 | ·
O=c1c2ccccc2ncn1C1CCCCC1 | -1 | -5 | -1 | 1 | ·
COc1ccc(C2/C(=C(/O)c3ccc(C)cc3)C(=O)C(=O)N2CCCN2CCOCC2)cc1 (configuration not stated) | 1 | -2 | -3 | 3 | ·
NS(=O)(=O)c1ccc(CCNc2ccnc3cc(Cl)ccc23)cc1 | 0 | 1 | 4 | 2 | ·
Cc1ccc2[nH]c3c(N4CCN(Cc5ccccc5)CC4)ncnc3c2c1 | 65* | 0 | -1 | 43* | 22
CC(C)(C)OC(=O)NCCCCCNC(=O)c1[nH]cnc1C(=O)Nc1ccc(Cl)cc1 | -3 | -8 | -2 | 48* | 22
CC(=O)c1ccc(NC(=O)C(C)OC(=O)CCCN=C2NS(=O)(=O)c3ccccc32)cc1 (configuration not stated) | 0 | 7 | 4 | 0 | ·
Cc1ccccc1-n1c(SCC(=O)NCC2CCCO2)nc2c([nH]c3ccccc32)c1=O (configuration not stated) | 14 | -14 | -3 | 0 | ·
FC(F)Sc1ccc(NC(=S)NC(c2ccccc2)c2ccccc2)cc1 | 9 | -18 | 8 | 41* | 0
CC(C)c1nnc(NC(=O)c2ccc3ccccc3c2)s1 | 19 | -11 | -4 | 45* | 21
Cc1ccc2[nH]c(C)c(/C=N/Nc3nc4ccccc4s3)c2c1 | 65* | -3 | -1 | 41* | 37
CC(C)C(=O)COc1c2occc2cc2ccc(=O)oc12 | 37 | -2 | 2 | 0 | ·
O=c1cc[nH]c2c1ccc1c(=O)cc[nH]c12 | 4 | -6 | -1 | -1 | ·
COc1ccc(Nc2nnc(C)c3ccccc23)cc1C(N)=O | 24 | 3 | 2 | 0 | ·
SMILES | AHR activator | A3G deaminase | A3A deaminase | NTR1 agonist | NTR1 ag confirm
COc1cc(CNCCc2ccccc2)cc(Cl)c1OCc1ccccc1 | 1 | -6 | -1 | 61* | 6
COc1ccc(C(=O)Nc2ccc(O)c3ccccc23)cc1OC | 13 | -2 | -3 | 0 | ·
COc1cc(-c2nnc(-c3cc(OC)c(OC)c(OC)c3)o2)cc(OC)c1OC | 2 | 0 | -2 | 0 | ·
COC(=O)c1ccc(/C=C/C(=O)OCC(=O)Nc2sccc2C(N)=O)cc1 | 1 | 3 | 3 | 45* | 77*
O=C(CCSCc1ccccc1Cl)NC1CCCCC1 | 3 | -2 | 3 | -1 | ·
Cc1occc1-c1nnc(SCC(=O)NC2CCC(C)CC2)o1 (configuration not stated) | -1 | -1 | 1 | -1 | ·
C/C(CCC(C)C)=N\Nc1cc(C)c2ccccc2n1 | 14 | -5 | 3 | 0 | ·
COc1cccc(CNC(=O)c2ccc(C3SCCS3)cc2)c1 | 28 | -5 | 4 | 0 | ·
Cc1ccc(NC(=O)Nc2ccc3c(c2)N(C)C(=O)CS3)cc1C | 25 | 1 | 4 | 3 | ·

Screening results: PubChem, several laboratories
